Results filed as inconclusive are left out. Active and inactive are the calls of the source.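 How the source made its calls, unless noted: active means viability at or below 30% in both replicate assays; inconclusive means viability at or below 30% in just one of the two assays; inactive means the rest.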

The text below walks through data of PubChem BioAssay.

Assay [1] can be described thus: Her2 expression decrease, cell viability multiplex – SKBR3 breast tumor cells, AlphaScreen, ATP viability, primary screen (AID 461;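 active means Her2 level under about 52% in both replicate screens, with viability over 70% of control, limit read from the data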;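 on Her2 level: lower value means less Her2 protein in the cells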;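 on viability: percent of carrier control wells set as 100% viability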). To be noted: SKBR3 Her2 protein level, 18-24 h, measured here: SKBR3 viability, ATP luminescence, at 10 µM.
Assay [2] addresses Receptor tyrosine-protein kinase erbB-2 (Homo sapiens) (UniProt P04626). The description is as above. To be noted: 18-24 h, at 10 µM, stronger effect = lower value.
Assay [3] in a line: reduced viability of SK-BR-3 breast cancer cells – cell-based, 24 h, human, pilot screen (AID 572;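 active means viability at or below 10% of carrier control in both of two separate runs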;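 further: compound exposure lasted between 18 and 24 h rather than exactly 24 h; 100% = carrier-treated control wells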). Conditions: SK-BR-3 viability, CellTiter-Glo luminescence, at 10 µM, stronger effect = lower value.
Assay [4] is described as follows: HUVEC growth inhibition – cell-based, human, primary screen (AID 575).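 Further: 100% = median of untreated cell wells with 0.1% DMSO on each plate.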 To be noted: HUVEC proliferation, CellTiter-Glo luminescence, 72 h; at 10 µM; stronger effect = lower value.
Assay [5] can be described thus: H69AR cell proliferation blockers – human, duplicate replicates, primary screen (AID 580;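 active means viability at or under a set limit in both replicates, limit being median viability minus 3 SD, cut at about 48% in these data, passing the limit was not always enough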;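 further: 100% = mean luminescence of untreated wells and 0% = no signal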). To be noted: H69AR lung tumor cells viability, ATP luminescence, 72 h; at 10 µM; stronger effect = lower value.
Assay [6] in a line: MRP1 drug-resistance reversers in H69AR cells – cell-based, doxorubicin co-treatment, pilot screen (AID 601;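 active means viability loss from added drug above about 55%, and viability with drug at most 40%, in both replicates, limit read from the data, passing the limit was not always enough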). Conditions: CellTiter-Glo, 72 h, at 10 µM; for differential viability (reversal): stronger effect = higher value.
Assay [7] in a line: yeast transport mutant growth inhibition pilot in 384-well plates, post-Golgi transport modulator project (AID 636; in the data active means inhibition above about 31%). Conditions: absorbance 615 nm, about 18 h, stronger effect = higher value.
Assay [8] in a line: growth suppression of yeast trafficking mutant, preliminary HTS, modulators of trafficking downstream of Golgi apparatus project, 1536-format plate, OD 615 nm (AID 637; in the data active means inhibition above about 30%). To be noted: yeast transport mutant growth, absorbance 615 nm, 18 h; stronger effect = higher value.
The nature of assay [9]: S. cerevisiae growth inhibition in permissive medium (OD615), pilot counter-assay for S. cerevisiae lifespan shortening project, permissive growth control (AID 705;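 active means growth inhibition above 25% in both replicates, a cutoff set 3 SD above the mean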). Conditions: OD615, 24 h, at 10 µM, stronger effect = higher value.
Assay [10] can be described thus: S. cerevisiae growth inhibition in restrictive medium, OD615, pilot screen, restrictive growth control, yeast lifespan reduction project (AID 706;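 active means growth inhibition above a set limit, 3 SD over mean compound inhibition, in both replicates, cut at about 43% in these data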;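 further: modified DeaD lifespan yeast strain shifted to restrictive glucose medium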). To be noted: OD615, 48 h, at 10 µM, stronger effect = higher value.
A short description of assay [11]: doxorubicin toxicity protection in MRP-1 cells – H69AR cells, CellTiter-Glo, duplicate, MRP-1 activator project, pilot screen (AID 807;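 active means viability increase at or above a cutoff of the median across tested compounds plus 3 SD, cut at about 8.5% in these data, passing the limit was not always enough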;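 further: compound pretreatment 18-22 h then 72 h combined with doxorubicin; 0% = doxorubicin alone and 100% = vehicle without doxorubicin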). To be noted: H69AR viability with doxorubicin, CellTiter-Glo luminescence; at 10 µM; stronger effect = higher value.
Assay [12] in a line: viability of HCT116 without oncogenic beta-catenin – human colon tumor cells, pilot screen (AID 823;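 active means cell viability at or below a set limit in both duplicate runs, the limit being the all-compound median minus 4 SD, cut at about 23% in these data, passing the limit was not always enough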;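 further: 0% = wells killed by 20 µM Hyamine and 100% = untreated DMSO cell wells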). Conditions: HCT116 beta-catenin knockout viability, CellTiter-Glo, 60 h; at 10 µM; stronger effect = lower value.
Assay [13] is described as follows: viability of PTEN-null HCT116 cells – cell-based, HCT116 clonal line, CellTiter-Glo, pilot screen (AID 824;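 active means viability at or below 27.92% in each of two runs, the all-compound median minus 4 SD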;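 further: 0% = 20 µM Hyamine control and 100% = vehicle cell control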). Conditions: HCT116 PTEN-deleted viability, 60 h, at 10 µM, stronger effect = lower value.
Assay [14] in a line: RAM pathway blockade in budding yeast – dse1pr::URA3 reporter, 5-FOA selection, pilot screen (AID 869;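 active means inhibition over a set limit, the all-compound mean plus 3 SD, in both replicate runs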;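 further: 0% = DMSO wells with no growth and 100% = 10 µM 1-NA-PP1 with full growth; RAM network block rescues cells from 5-FOA so hits raise OD615 growth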). To be noted: S. cerevisiae dse1pr::URA3 5-FOA growth, OD615, 2 d; at 10 µM; stronger effect = higher value; strain carries analog-sensitive mutant Cbk1 kinase.
The nature of assay [15]: RAM signaling pathway blockade in yeast – S. cerevisiae, Pdr1DBD-CYC8 efflux-inhibited sensitized strain, primary screen (AID 1298;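 active means RAM network inhibition above 8.4% in each of two replicates, 3 SD over the compound average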;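 further: 0% = DMSO untreated cells without growth and 100% = 10 µM 1-NA-PP1 full growth; higher means more yeast growth rescued from 5-FOA killing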). Conditions: S. cerevisiae cbk1-as DSE1-URA3 strain, 5-FOA growth OD615, 2 d; at 50 µM; stronger effect = higher value.
Setting [16] is: H69AR cells + 2 uM doxorubicin, measured here: viability with 2 uM doxorubicin, stronger effect = lower value.
Where [17] appears, read: H69AR cells, compound alone cytotoxicity.

Sequence of Receptor tyrosine-protein kinase erbB-2 (Homo sapiens) (P04626 whole entry, looked up): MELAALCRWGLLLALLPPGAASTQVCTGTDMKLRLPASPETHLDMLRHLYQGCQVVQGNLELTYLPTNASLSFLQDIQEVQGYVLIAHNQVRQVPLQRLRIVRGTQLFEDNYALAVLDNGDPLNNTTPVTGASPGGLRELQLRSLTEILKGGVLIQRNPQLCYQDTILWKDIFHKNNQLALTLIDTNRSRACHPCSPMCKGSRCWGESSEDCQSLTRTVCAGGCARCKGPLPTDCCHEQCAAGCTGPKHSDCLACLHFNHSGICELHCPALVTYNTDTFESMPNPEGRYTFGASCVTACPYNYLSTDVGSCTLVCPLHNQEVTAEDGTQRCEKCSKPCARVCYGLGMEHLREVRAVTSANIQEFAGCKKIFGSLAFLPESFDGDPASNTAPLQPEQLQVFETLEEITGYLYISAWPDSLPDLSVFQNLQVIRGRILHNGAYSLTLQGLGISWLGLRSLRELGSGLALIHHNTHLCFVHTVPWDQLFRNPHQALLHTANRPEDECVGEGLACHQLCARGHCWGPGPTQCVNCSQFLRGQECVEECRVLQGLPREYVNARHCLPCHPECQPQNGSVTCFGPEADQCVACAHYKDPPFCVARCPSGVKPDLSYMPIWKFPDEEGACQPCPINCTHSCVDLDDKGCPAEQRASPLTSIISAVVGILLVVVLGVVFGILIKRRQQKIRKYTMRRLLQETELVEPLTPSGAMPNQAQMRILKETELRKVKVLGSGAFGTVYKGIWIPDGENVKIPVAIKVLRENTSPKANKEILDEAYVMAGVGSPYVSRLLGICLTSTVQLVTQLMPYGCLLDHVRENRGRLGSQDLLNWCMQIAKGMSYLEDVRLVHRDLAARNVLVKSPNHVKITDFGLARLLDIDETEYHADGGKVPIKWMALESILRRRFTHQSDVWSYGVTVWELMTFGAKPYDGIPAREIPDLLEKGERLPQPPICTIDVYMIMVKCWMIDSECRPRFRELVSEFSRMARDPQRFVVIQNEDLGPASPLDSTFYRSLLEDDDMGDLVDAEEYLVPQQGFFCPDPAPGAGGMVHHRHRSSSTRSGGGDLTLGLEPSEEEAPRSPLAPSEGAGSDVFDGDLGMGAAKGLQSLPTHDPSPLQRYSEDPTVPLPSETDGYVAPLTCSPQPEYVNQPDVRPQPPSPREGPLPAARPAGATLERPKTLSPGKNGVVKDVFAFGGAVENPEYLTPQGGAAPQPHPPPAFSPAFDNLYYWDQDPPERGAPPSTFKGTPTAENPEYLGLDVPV

For `COc1ccc(N(CC(=O)O)S(=O)(=O)c2ccc(OC)c(OC)c2)cc1`, the viability in assay [1] was 112%; in assay [3], 112% (inactive); in assay [4], 108% (inactive); in assay [5], 90.3% (inactive); in assay [6] (setting [16]), 94.1%; in assay [6] (setting [17]) it was 90.3%. For the same molecule, the figures for the viability in [12] and in [13] were 105% (inactive) and 99.1% (inactive), respectively. For the same molecule, in [2], the Her2 level was 102% (inactive). In addition, the differential viability (reversal) in assay [6] (H69AR cells + 2 uM doxorubicin) was -3.8% (inactive). Further, the inhibition in assay [7] is -3.38% (inactive); in assay [8], 1.31% (inactive); in [14], -0.04% (inactive). Also, the results for the growth inhibition in assay [9] and in assay [10] were -15.1% (inactive) and -11.2% (inactive), respectively. Moreover, in assay [11], the viability increase was -1.32% (inactive). In [15], the RAM network inhibition is 0.87% (inactive).
For `Cc1cc(C)cc(NC(=O)CSc2nnc(Cc3cccn3C)n2-c2ccc(F)cc2)c1`, the viability is 87% in assay [1]; 87% (inactive) in assay [3]; 63.1% (inactive) in assay [4]; 86.6% (inactive) in [5]; 72.6% in assay [6] (setting [16]); 86.6% in assay [6] (setting [17]). For the same molecule, the viability is 74.6% (inactive) in assay [12] and 71.6% (inactive) in assay [13]. For the same molecule, the Her2 level in [2] was 84% (inactive). Besides, the differential viability (reversal) in [6] (H69AR cells + 2 uM doxorubicin) is 14% (inactive). Moreover, the inhibition in [7] is -1.2% (inactive); in assay [8] it was -11.5% (inactive); in [14], 3.69% (inactive). Moreover, the growth inhibition in assay [9] is 3.92% (inactive); in assay [10], 14.7% (inactive). Further, the viability increase in assay [11] was -4.83% (inactive). The RAM network inhibition in [15] was 7.38% (inactive).
With `COCCN(CCOC)Cc1c(C)[nH]c2ccccc2c1=O`, the viability in assay [1] is 96.5%; in assay [3], 96.5% (inactive); in assay [4] it was 105% (inactive); in assay [5] it was 89.4% (inactive); in assay [6] (setting [16]) it was 93.8%; in [6] (setting [17]) it was 89.4%. Further, the values for the viability in [12] and in assay [13] were 92.1% (inactive) and 91.3% (inactive), respectively. Further, in [2], the Her2 level is 98% (inactive). The differential viability (reversal) in assay [6] (H69AR cells + 2 uM doxorubicin) is -4.47% (inactive). Besides, the figures for the inhibition in assay [7], in assay [8] and in assay [14] were 1.28% (inactive), -7.5% (inactive) and 1.22% (inactive), respectively. The growth inhibition was -0.675% (inactive) in assay [9] and -3.83% (inactive) in assay [10]. Besides, the viability increase in assay [11] is -2.47% (inactive). The RAM network inhibition in assay [15] was 3.31% (inactive).
In the case of `C=CCn1c(SCc2cccc(C#N)c2)nnc1-c1ccccc1O`, the viability in [1] was 86.5%; in assay [3], 86.5% (inactive); in assay [4], 85.9% (inactive); in [5], 92.4% (inactive); in [6] (setting [16]), 91.8%; in assay [6] (setting [17]), 92.4%. The viability is 96.2% (inactive) in assay [12] and 88.4% (inactive) in [13]. Also, the Her2 level in assay [2] is 102% (inactive). Moreover, the differential viability (reversal) in assay [6] (H69AR cells + 2 uM doxorubicin) is 0.595% (inactive). The figures for the inhibition in assay [7], in assay [8] and in assay [14] were -4.4% (inactive), -1.5% (inactive) and 2.62% (inactive), respectively. Further, the values for the growth inhibition in assay [9] and in assay [10] were 4.16% (inactive) and 3.15% (inactive), respectively. Moreover, the viability increase in assay [11] is -4.01% (inactive). Besides, the RAM network inhibition in assay [15] is 8.45% (inactive).
Turning to `CCCCn1c2c(c3ccccc31)CCc1nonc1-2`, the viability in assay [1] is 107%; in assay [3], 107% (inactive); in assay [4], 89.6% (inactive); in assay [5], 103% (inactive); in [6] (setting [16]), 105%; in [6] (setting [17]), 103%. Moreover, the viability in assay [12] was 80.4% (inactive); in assay [13], 78.4% (inactive). Also, the Her2 level in assay [2] is 108% (inactive). For the same molecule, in assay [6] (H69AR cells + 2 uM doxorubicin), the differential viability (reversal) was -2.16% (inactive). The inhibition in assay [7] is -0.77% (inactive); in assay [8], -3.67% (inactive); in assay [14], 2.28% (inactive). Also, the growth inhibition is -8.86% (inactive) in assay [9] and -29.4% (inactive) in assay [10]. Moreover, in assay [11], the viability increase is 1.75% (inactive). In addition, the RAM network inhibition in assay [15] is 2.83% (inactive).
For `O=C(O)c1ccccc1S(=O)(=O)NCC(O)COc1ccc(Br)cc1` (stereo not drawn), the viability is 102% in [1]; 102% (inactive) in assay [3]; 119% (inactive) in assay [4]; 99.9% (inactive) in assay [5]; 93.6% in assay [6] (setting [16]); 99.9% in [6] (setting [17]). Besides, the viability in [12] was 97.9% (inactive); in assay [13], 100% (inactive). Further, the Her2 level in [2] was 84.5% (inactive). In addition, the differential viability (reversal) in assay [6] (H69AR cells + 2 uM doxorubicin) was 6.29% (inactive). The inhibition is -2.47% (inactive) in assay [7], -1.17% (inactive) in assay [8] and 1.09% (inactive) in assay [14]. The growth inhibition is -17.1% (inactive) in assay [9] and -22.2% (inactive) in assay [10]. The viability increase in assay [11] was 0.84% (inactive). The RAM network inhibition in assay [15] is 7.5% (inactive).
Turning to `CCCCc1ccc(NC(=O)C2CCCO2)cc1` (stereo not drawn), the viability is 92% in assay [1]; 92% (inactive) in assay [3]; 93.5% (inactive) in assay [4]; 103% (inactive) in [5]; 82.2% in [6] (setting [16]); 103% in assay [6] (setting [17]). In addition, the viability in assay [12] was 100% (inactive); in assay [13] it was 94.5% (inactive). The Her2 level in assay [2] was 122% (inactive). Also, the differential viability (reversal) in assay [6] (H69AR cells + 2 uM doxorubicin) is 20.8% (inactive). Besides, the values for the inhibition in assay [7], in [8] and in assay [14] were -4.87% (inactive), -5.33% (inactive) and 1.05% (inactive), respectively. The growth inhibition in assay [9] was 2.46% (inactive); in [10], 2.07% (inactive). The viability increase in assay [11] was 2.53% (inactive). Further, the RAM network inhibition in [15] is 3.17% (inactive).
As to `CCOc1ccccc1C(=O)Nc1cc(=O)n(C)c(=O)n1C`, the viability in [1] is 89.5%; in [3] it was 89.5% (inactive); in assay [4], 86.8% (inactive); in assay [5], 88.1% (inactive); in assay [6] (setting [16]), 89.9%; in [6] (setting [17]) it was 88.1%. In addition, the viability is 103% (inactive) in assay [12] and 100% (inactive) in assay [13]. For the same molecule, the Her2 level in assay [2] was 88.5% (inactive). The differential viability (reversal) in assay [6] (H69AR cells + 2 uM doxorubicin) was -1.81% (inactive). Besides, the inhibition in [7] is -5.47% (inactive); in assay [8] it was 3.5% (inactive); in [14], 0.715% (inactive). The growth inhibition in assay [9] is -0.335% (inactive); in assay [10] it was 2.84% (inactive). For the same molecule, the viability increase in [11] was -0.06% (inactive). Besides, in assay [15], the RAM network inhibition was -2.04% (inactive).
Regarding `CCCCn1c(CNC(=O)CCC)nc2ccccc21`, the viability in assay [1] was 116%; in [3], 116% (inactive); in assay [4] it was 87.8% (inactive); in assay [5] it was 91.8% (inactive); in assay [6] (setting [16]) it was 87.9%; in assay [6] (setting [17]), 91.8%. In addition, the results for the viability in assay [12] and in assay [13] were 104% (inactive) and 100% (inactive), respectively. The Her2 level in assay [2] was 102% (inactive). For the same molecule, the differential viability (reversal) in [6] (H69AR cells + 2 uM doxorubicin) was 3.83% (inactive). The inhibition in assay [7] is -5.2% (inactive); in assay [8] it was -4.67% (inactive); in [14], -0.485% (inactive). Besides, the growth inhibition in [9] is -9.17% (inactive); in assay [10] it was -13.8% (inactive). In addition, the viability increase in assay [11] was -2.97% (inactive). For the same molecule, in assay [15], the RAM network inhibition is 1.51% (inactive).
